Source: PubChem BioAssay
A selection: hits, their analogues and other compounds. The true share with any hit is near 3.5%.
FBW7 activator: activators of human E3 ligase FBW7; Q969H0; AlphaScreen FBW7–phospho-cyclin E peptide binding, activator screen; normalized activity (activation), % at 26.1 µM; 0.13% of 650,000 active; AID 1259310; in the data active means normalized activity above about 1.9%;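 further: purified mutant Fbw7 with reduced substrate affinity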
Target sequence (Q969H0 whole entry, looked up): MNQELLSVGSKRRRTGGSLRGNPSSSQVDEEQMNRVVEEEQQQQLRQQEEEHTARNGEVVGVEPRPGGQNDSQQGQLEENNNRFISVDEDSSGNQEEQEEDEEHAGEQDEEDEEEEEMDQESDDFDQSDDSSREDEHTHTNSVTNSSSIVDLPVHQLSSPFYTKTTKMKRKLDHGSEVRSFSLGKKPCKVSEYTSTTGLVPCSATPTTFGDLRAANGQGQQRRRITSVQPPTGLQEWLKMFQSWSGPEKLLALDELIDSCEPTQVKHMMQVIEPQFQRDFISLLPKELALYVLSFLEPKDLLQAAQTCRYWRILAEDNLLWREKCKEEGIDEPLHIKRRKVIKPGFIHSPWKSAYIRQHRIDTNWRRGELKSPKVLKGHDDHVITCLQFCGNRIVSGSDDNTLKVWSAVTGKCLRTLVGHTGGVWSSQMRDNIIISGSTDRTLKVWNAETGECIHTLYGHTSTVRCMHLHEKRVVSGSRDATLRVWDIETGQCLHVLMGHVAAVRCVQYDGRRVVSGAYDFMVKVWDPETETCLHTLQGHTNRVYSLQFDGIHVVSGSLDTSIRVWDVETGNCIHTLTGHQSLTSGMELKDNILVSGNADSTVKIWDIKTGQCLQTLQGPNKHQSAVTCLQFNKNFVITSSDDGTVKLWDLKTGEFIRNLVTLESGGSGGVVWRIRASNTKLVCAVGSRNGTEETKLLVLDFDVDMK
TEAD-YAP inh: TEAD-YAP interaction inhibition | inhibition, % at 9.12 µM | HEK-TIYL cells, TEAD-Gal4/YAP UAS-luciferase luminescence | 1.4% of 640,000 active; in the data active means inhibition above about 32%;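 further: 0% = median of test compound wells and 100% = reference inhibitor wells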
GPR151 activ: activates the human receptor GPR151; Q8TDV0; PathHunter beta-arrestin GPR151 cells, luminescence; activation, % at 11.2 µM; 1% of 650,000 active; in the data active means activation above about 4.9%;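 further: 0% = median of compound wells and 100% = cells with positive control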
MITF primary: human MITF inhibition, primary screen | O75030 | AlphaScreen MITF homodimerization, bead proximity signal | inhibition, % at 2.6 µM | 0.91% of 650,000 active; in the data active means inhibition above about 50%;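 further: 0% = vehicle wells with protein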
Starred values were filed as active, the others as inactive.

SMILES	FBW7 activator	TEAD-YAP inh	GPR151 activ	MITF primary
COC(=O)c1ccc(C(=O)OC)c(S(=O)(=O)Nc2cc(OC)c(Cl)cc2OC)c1	0	45*	-2	10
Cc1ccc(C)c2[nH]c(=O)c(CCNS(=O)(=O)c3ccc([N+](=O)[O-])cc3)cc12	0	4	0	1
O=C1CCCN1CCCN1C(=O)CC[C@@H]2CN(Cc3ccc(F)cc3)CC[C@@H]21	0	5	0	11
CCOC(=O)c1cccc(NC(=O)COc2ccc(Cl)cc2Cl)c1	0	81*	4	7
O=C(N/N=C\c1cccc(O)c1)c1ccccn1	0	74*	-7	-6
Cc1nc(C)n(-c2ccc(Nc3cc(-n4cc(C)c(Nc5ccccc5)n4)ccn3)cc2)n1	1.9*	25	2	27
O=C(c1nc2sccn2c1CNCC(c1ccccn1)N1CCOCC1)N1CCCC1 (stereo not drawn)	0	9	1	11
CCCCOC(=O)c1cccc(NC(=O)COc2ccc(Cl)cc2Cl)c1	0	57*	1	-4
C/C(=N\N1C(=N)SC(C(=O)Nc2ccc(C(=O)O)cc2)CC1=O)c1cccs1 (stereo not drawn)	0	5	-1	12
CC(C)Cc1ccc2c(N)c(C(=O)c3ccc(C(=O)c4sc5nc(CC(C)C)ccc5c4N)cc3)sc2n1	0	-2	0	2
O=C(CN(c1ccc(Cl)c(C(F)(F)F)c1)S(=O)(=O)c1ccccc1)NCc1ccccn1	0	-4	0	7
OC1(c2ccc(Br)cc2)CCN(Cc2c(F)cccc2F)CC1	0	-4	0	16
COc1ccccc1NC(=O)Cn1cnc2sc(C(=O)N3CCN(c4ccc([N+](=O)[O-])cc4)CC3)c(C)c2c1=O	0	7	0	5
CCNC(=O)CC1SC(=Nc2ccc(OC)cc2)N(C)C1=O (stereo not drawn)	0	-10	-2	-8
O=C1C(=O)N(Cc2cccc3ccccc23)c2ccc(Br)cc21	0	25	-1	42
COc1ccccc1C(=O)Nn1c(-c2ccc(C(C)(C)C)cc2)nc2ccccc2c1=O	0	40*	0	17
CC1CCCC(C)N1C(=O)Cn1c2ccccc2n2c(=O)n(Cc3ccccn3)nc12 (stereo not drawn)	0	0	-2	7
COc1ccc2c(c1)OC(C)CN(CCC(=O)NC1Cc3ccccc3C1)C2 (stereo not drawn)	0	3	0	11
COc1cccc2cc(-c3cn4ccccc4n3)c(=O)oc12	0	42*	-6	7
COc1ccc(-n2c(O)c(/C=N/N(C)C)c3ccccc3c2=O)cc1	0	-1	2	14
CCOc1ccc(Nc2nc(-c3sc(NC(=O)CC)nc3C)cs2)cc1	0	48*	-2	7
N#Cc1cc2cc3c(cc2nc1SCC(=O)Nc1ccc(F)cc1)OCO3	0	-4	2	3
CN1CCN(c2ncn(-c3ccc(Nc4nccc(-c5cc(C#N)cc(N6CCC(O)CC6)c5)n4)cc3)n2)CC1	0	42*	-1	3
NS(=O)(=O)c1ccc(N2CCN(S(=O)(=O)c3cccs3)CC2)c([N+](=O)[O-])c1	0	34*	1	0
Cc1cc(C)c(C(=O)/C=C/c2ccccn2)c(=O)[nH]1	0	77*	-2	12
SMILES	FBW7 activator	TEAD-YAP inh	GPR151 activ	MITF primary
Cc1cc(C)n(CC(O)Cn2c(C)c(C)c3ccccc32)n1 (stereo not drawn)	0	-5	0	53*
C=CCn1c(SCC(=O)c2ccc(Cl)cc2)nnc1-c1cccnc1	0	-9	0	0
Cc1cccc(Cn2c(NCc3ccco3)nc3c2c(=O)n(C)c(=O)n3C)c1	0	46*	0	13
Cc1cc(=O)[nH]c(N/N=C/c2cc(Br)ccc2O)n1	0	7	-2	65*
c1ccc2nc(-c3nc4ccccc4o3)ccc2c1	0	77*	-10	0
CCc1ccc(C(=O)On2c(-c3ccc(C(C)(C)C)cc3)nc3ccccc3c2=O)cc1	-1	39*	-1	-6
COc1ccc(C)cc1S(=O)(=O)NC1CCCCC1C (stereo not drawn)	0	-6	2	-5
O=C(CCl)N(CC1CCCO1)C1CCS(=O)(=O)C1 (stereo not drawn)	0	6	-1	-16
Cc1cccc(C(=O)Nc2nc3ccccc3[nH]2)c1	0	32*	-5	7
CS(=O)(=O)Nc1ccc(-c2cnc3cccc(Nc4cc(-c5ccccc5)ccn4)c3c2)cc1	2.4*	12	-1	21
O=C(Nc1ccccc1F)c1ccc(N2CC3CC(C2)c2cccc(=O)n2C3)c(NC(=O)c2ccc(F)cc2)c1 (stereo not drawn)	0	-1	-1	10
CCn1c(C(O)c2cc(OC)c(OC)c(OC)c2)nc2ccccc21 (stereo not drawn)	2.3*	9	0	16
COc1cc(-c2nc3cnccn3c2NC2CCCC2)cc(OC)c1OC	0	32*	1	-1
Cc1cc(N2CCCCC2)nc(NCCNC(=O)Nc2ccc(F)cc2F)n1	0	37*	-2	0
OCC1(Cc2cccc(Cl)c2)CCCN(Cc2ccccn2)C1 (stereo not drawn)	0	-1	-1	1
CC1Oc2ccc([N+](=O)[O-])cc2N(Cc2ccncc2)C1=O (stereo not drawn)	0	-19	0	14
CCCCCC(=O)N1c2ccccc2NC2=C(C(=O)CC(c3ccc(N(CC)CC)cc3)C2)C1c1ccco1 (stereo not drawn)	0	47*	0	22
COc1ccccc1CN1CCN(C(=O)c2cccs2)CC1	0	-3	-1	36
CS(=O)(=O)c1ccc2nc(NC(=O)c3cc(Cl)ccc3[N+](=O)[O-])sc2c1	0	40*	2	14
CC(C)(CO)NCC(O)COCc1ccc(Cl)cc1 (stereo not drawn)	1	7	0	-5
Oc1ccc(Br)cc1CN1CCN(Cc2cccnc2)CC1	0	5	-1	67*
CC(C)OCCCNC(=O)c1cc(-c2cccs2)nc2ccccc12	0	36*	0	-1
Cc1ccccc1NC(=O)COc1ccc(Br)cc1C=O	0	45*	0	10
Cc1ccc(C2CC(C(F)(F)F)n3nc(C(=O)NCc4ccccc4)c(Cl)c3N2)cc1 (stereo not drawn)	0	8	4	7
Cc1cccc(N2CCN(S(=O)(=O)CCNC(=O)Cc3ccc(F)cc3)CC2)c1	0	6	3	-3
Cc1ccc(-c2ccc(=O)n(CCC(=O)NC(C)C)n2)cc1	0	1	-1	-2
COc1ccc(NS(=O)(=O)c2ccc(NC(=O)c3cccc([N+](=O)[O-])c3)cc2)cc1	0	33*	0	3
CCOC(=O)C1=C(CN2CCCC2)NC(=O)NC1c1cc(C)ccc1C (stereo not drawn)	0	-2	0	3
CCOc1ccccc1N1CCN(CC(=O)c2[nH]c(C)c(C(C)=O)c2C)CC1	0	14	-1	6
Oc1cccc(-c2nc3ccccc3[nH]2)c1	0	47*	-6	-2
